D1 agonist: Allosteric Agonists of the Human D1 Dopamine Receptor: qHTS. D(1A) dopamine receptor (Homo sapiens), P21728. HEK293 T-REx D1 cells, calcium flux, agonist mode. activation, % at 2 µM. 1% of 360,000 active. AID 504660, 2011; in the data active means activation above about 30%; further: 0% is about no effect
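Tetracycline-induced HEK293 TREx D1 cells, force-coupled to calcium signalling, were dye-loaded with a no-wash calcium kit. Compound was pin-added after a 10 s baseline. Fluorescence was read kinetically at 1 cycle/s for 180 s, with calcium rises flagged as agonism.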
D1 antagonist: Antagonist of Human D 1 Dopamine Receptor: qHTS | activity change, negative = inhibition, % at 10 µM | 3.2% of 360,000 active | AID 504652, 2011 | HEK293 TREx D1 cells, calcium flux, dopamine EC80; active compounds read low | D(1A) dopamine receptor (Homo sapiens), P21728; in the data active means activity change below about -30%; further: on the % scale 0 is the no-effect control and ±100 the full control effect
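Tetracycline-induced HEK293 T-REx cells with force-coupled D1 receptor were loaded with a no-wash calcium dye. Compound was added after a 10 s baseline and read kinetically for 180 s; EC80 dopamine was then added and calcium flux followed another 180 s.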
D3 ag: qHTS of D3 Dopamine Receptor Agonist: qHTS; D(3) dopamine receptor (Homo sapiens), P35462; D3R DiscoveRx beta-arrestin cells, luminescence, 90 min; max activation, %; 0.58% of 410,000 active; AID 652048, 2013; in the data active means max activation above about 30%; further: 0% is about no effect
Target sequence (P35462 whole entry, looked up): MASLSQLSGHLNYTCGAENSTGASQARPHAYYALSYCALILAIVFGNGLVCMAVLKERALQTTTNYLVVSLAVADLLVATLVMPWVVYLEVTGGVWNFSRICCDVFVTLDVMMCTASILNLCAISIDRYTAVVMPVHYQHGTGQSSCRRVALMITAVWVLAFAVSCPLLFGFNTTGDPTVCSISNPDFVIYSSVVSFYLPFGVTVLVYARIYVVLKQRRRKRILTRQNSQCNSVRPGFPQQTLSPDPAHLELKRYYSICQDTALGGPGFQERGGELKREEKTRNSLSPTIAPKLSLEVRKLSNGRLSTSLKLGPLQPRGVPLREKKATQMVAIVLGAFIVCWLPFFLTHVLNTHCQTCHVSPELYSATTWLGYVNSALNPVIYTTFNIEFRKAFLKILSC
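Cells at 1500/well, incubated overnight, then treated with pinned compounds (dopamine as control) for 90 min at 37 degrees C. DiscoveRx reagent added for 30 - 60 minutes at room temperature; luminescence read.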
D1 PAM: Potentiators of Human D1 Dopamine Receptor: qHTS | potentiation, % at 10 µM | 0.036% of 360,000 active | AID 504651, 2011 | HEK293 TREx D1 cells, calcium flux, dopamine EC20 potentiation; in the data active means potentiation above about 30%; further: 0% is about no effect
D3 antag: qHTS of D3 Dopamine Receptor Antagonist: qHTS; D3R cells, DiscoveRx beta-arrestin luminescence, antagonist mode; active compounds read low; max response, negative = inhibition, %; 2.5% of 360,000 active; in the data active means max response below about -50%; inconclusive means no clear call, values can overlap the other calls; further: on the % scale 0 is the no-effect control and ±100 the full control effect
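Cells plated overnight at 1500 cells/well, then exposed to library compounds with dopamine controls for 90 minutes at 37 degrees C. DiscoveRx reagent added for 30–60 minutes at room temperature; luminescence read, quantitative HTS format.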
An asterisk follows results filed as active; ? = inconclusive; nt = no result shown. Rows were chosen to be rich in hits. Some 6% of all compounds tested hit in one or more screens of this group.

SMILES | D1 agonist | D1 antagonist | D3 ag | D1 PAM | D3 antag
CCCCNC(=O)CCCN1C(=O)c2ccccc2Sc2ncccc21 | 2 | -3 | 12 | -5 | nt
COc1cccc(-c2cc(NC=O)c3ncc(-c4ccc(C(C)=O)cc4)n3c2)c1 | nt | nt | -2 | nt | 7
O=C(O)CNC(=O)CC1S/C(=N/N=C2/NC(=O)CS2)NC1=O (stereo not given) | 7 | -30* | 4 | -5 | 3
CCC(C)NC(=O)CCSc1nc(-c2ccc(OC)cc2)cc(C(F)(F)F)n1 (stereo not given) | 23 | -3 | 2 | -6 | nt
O=c1c2ccccc2[nH]c(=S)n1CCN1CCCC1 | -1 | 0 | 3 | -3 | 2
CCCc1cc(=O)[nH]c(SCC)n1 | nt | nt | -25 | nt | -15
O=C(NCCCN1CCCC1=O)c1ccc(OC(F)(F)F)cc1 | 8 | -24 | 1 | -3 | 10
O=C(NC(=S)Nc1ccccc1N1CCCC1)c1ccccc1[N+](=O)[O-] | 1 | -6 | -1 | 2 | -6
CN(C)CCOCCOc1ccc(Cl)cc1Br | 6 | -16 | -19 | -8 | -76*
CCOC(=O)c1ccc(NC(=O)C2CC(O)CN2S(=O)(=O)c2ccc(C)cc2)cc1 (stereo not given) | nt | nt | -18 | nt | -54*
CCC(Sc1nc2n[nH]c(C)c2c(=N)n1-c1cccc(Cl)c1C)C(=O)N(CC)CC (stereo not given) | 1 | -41* | 2 | 5 | 26
COc1ccc(/C=C/C(=O)c2ccccc2)cc1COc1ccc(F)cc1 | 17 | -33* | 6 | -6 | 2
CC1CCN(c2ccc3c(c2)S(=O)(=O)c2cccc(C(=O)NC4CC4)c2C3=O)CC1 | nt | nt | 52* | nt | 50
COc1ccc(N=CC2=C(O)c3ccccc3C2=O)c(OC)c1 | 3 | -1 | -4 | -2 | -58*
O=C(O)c1ccc(NC(=O)c2cn(-c3ccccc3)nc2-c2ccc(F)cc2)cc1 | 4 | 7 | 7 | -1 | 2
COc1cccc(CNC(=O)c2oc3ccc4c(c3c2C)C(=O)CC(C)(C)O4)c1OC | 2 | -12 | 0 | 0 | nt
C=C[C@]1(C)C[C@@H](OC(=O)CSCCN(CC)CC)[C@]2(C)[C@H](C)CC[C@]3(CCC(=O)[C@H]32)[C@@H](C)[C@@H]1O | nt | nt | -24 | nt | nt
O=C(Nc1cccc([N+](=O)[O-])c1)C1C2/C=C\CCCCC21 (stereo not given) | 12 | -34* | -7 | -19 | 22
CCCCN(CC(O)COc1cccc(C)c1)CC(O)COc1cccc(C)c1 (stereo not given) | 6 | 8 | -10 | -5 | -1
COc1ccc2cc1Oc1ccc(cc1)C[C@H]1c3cc(c(OC)cc3CCN1C)Oc1c(OC)c(OC)cc3c1[C@H](C2)N(C)CC3 | 9 | -13 | -34 | -8 | 1
CCCN(CC(=O)Nc1ccc(F)c(F)c1F)C(=O)Cc1ccc(OC)c(S(=O)(=O)N2CCOCC2)c1 | nt | nt | -2 | nt | 4
COc1ccc(Cl)cc1C(=O)C1CCCN(Cc2cnc(N3CCOCC3)s2)C1 (stereo not given) | 6 | -1 | -12 | -2 | -79*
CCN(CC)S(=O)(=O)c1ccc(-c2nnc(SCC(=O)N3CCOCC3)o2)cc1 | 2 | -6 | -7 | -1 | -63*
COc1ccc(-c2nc3c(C#N)c[nH]n3c2NC2CCCCC2)cc1 | -1 | 10 | -9 | -1 | nt
COc1ccc(C(CNC(=O)c2ccc(-c3nc4ccccc4s3)o2)N2CCCC2)cc1 (stereo not given) | 2 | -1 | -20 | 10 | -83*
SMILES | D1 agonist | D1 antagonist | D3 ag | D1 PAM | D3 antag
COc1ccc(Nc2nc(Cl)nc(Nc3ccc(OC)cc3)n2)cc1 | 2 | -8 | 8 | 1 | 0
O=C(Nc1nc2cc3c(cc2s1)OCCO3)C1=COCCO1 | 3 | 4 | -6 | 2 | -19
CCn1c(N2CCN(S(=O)(=O)c3ccccc3C(F)(F)F)CC2)nc2ccccc21 | 6 | -2 | 32* | -4 | 5
Cc1ccccc1-c1nc(CN2CCC(C(=O)NCCc3ccccc3)CC2)c(C)o1 | 23 | -6 | -8 | -4 | nt
Cc1ccc(OCCN2CCN(C)CC2)c([N+](=O)[O-])c1 | 4 | -38* | 7 | 0 | -53*
Cc1cc2c(cc1C)-n1nnnc1C(N(C)CCc1ccccc1)C(=O)N2 (stereo not given) | nt | nt | 2 | nt | -4
COC(=O)c1cc(=O)n(-c2ccccc2)c(=Nc2ccccc2)s1 | -2 | -6 | -7 | -4 | -61*
O=C(c1ccc(CNS(=O)(=O)c2ccccc2)cc1)N1CCN(c2ccccn2)CC1 | 2 | 9 | 1 | 1 | 33
CSc1ccc(C2=CC(=O)C[C@H](c3ccc4c(c3)OCO4)C2)cc1 | 5 | -15 | -31 | 0 | -52*
CCCCNC(=O)c1ccc(N2CCC3(CC2)OCCO3)c([N+](=O)[O-])c1 | 2 | -50* | -12 | -6 | 4
CC(=O)Nc1ccc(-c2cc(C(=O)O)c3c(-c4ccccc4)[nH]nc3n2)cc1 | 1 | -39* | 1 | 0 | nt
COc1ccc(NC(=O)CC2C(=O)N(c3ccc(C)cc3)C(=O)N2Cc2ccc(C)cc2)cc1 (stereo not given) | 2 | -3 | -4 | -2 | nt
CN1CCN(S(=O)(=O)c2cccc(C(=O)NC3(C)CCS(=O)(=O)C3)c2)CC1 (stereo not given) | 1 | -13 | 1 | 0 | 7
O=C1NC[C@H](c2ccccc2)OC(=O)[C@@H](Cc2ccc(F)cc2)CC/C=C/C[C@@H]1CC(=O)N(CCO)Cc1ccccc1 | nt | nt | -27 | nt | -70*
CN(C)S(=O)(=O)c1cccc(NC(=S)Nc2cccc3cnccc23)c1 | 4 | -10 | -15 | 0 | -59*
COc1ccc(NC(=O)c2c(NCc3ccc(C)o3)sc3c2CCCCC3)c(OC)c1 | 1 | -16 | -4 | -2 | nt
CCC(CC)=N/N=C/c1c(O)n(CC)c2cc(C3=NNC(=O)CC3)ccc12 | 3 | -8 | -2 | -8 | -53*
Cc1c(NC(=O)c2cc(-c3cccs3)nc3ccccc23)c(=O)n(-c2ccccc2)n1C | 0 | -16 | 4 | -5 | 26
Cn1ncc(Cl)c1C(=O)N/N=C/c1cccc(OC2CSC2)c1 | 11 | -45* | 10 | -4 | -2
Cc1scc(C(=O)Nn2cnnc2)c1-c1ccccc1 | 2 | -4 | -13 | 2 | -55*
COCc1ccc(O)c2ncccc12 | 1 | 1 | -26 | 3 | -78*
COc1cccc(-c2cc(C(F)(F)F)n3nc(C(=O)N4CCCCC4c4cccnc4)cc3n2)c1 (stereo not given) | 1 | -49* | 21 | -11 | 16
COc1cc([N+](=O)[O-])cc(/C=N/NC(=O)C(O)(c2ccccc2)c2ccccc2)c1O | -2 | -25 | -29 | -3 | -55*

Assay outcomes from PubChem BioAssay.
